{"source": "PubChem BioAssay (EPA / NIEHS)", "key": {"[1]": {"system": "turtle Estrogen Receptor (ERa), gene 101933533", "test": "ATG_trERa_XSP2: Attagene TRANS-FACTORIAL Multi-Species (XSP2) HepG2 Assay for turtle Estrogen Receptor (ERa) (AID 2283812);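 further: actives raise reporter signal above DMSO so AC50 reflects agonist activity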", "outline": "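Readout is reporter mRNA quantified by RT-PCR with capillary electrophoresis after 24 h compound exposure, increase relative to DMSO. Uses transiently transfected human HepG2 liver cells carrying a chimeric turtle ERa-Gal4 receptor driving GAL4-UAS reporters.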"}, "[2]": {"molecular_target": "Estrogen receptor beta (Homo sapiens) (UniProt Q92731)", "sequence (Q92731 whole entry, looked up, the tested form may be a part)": "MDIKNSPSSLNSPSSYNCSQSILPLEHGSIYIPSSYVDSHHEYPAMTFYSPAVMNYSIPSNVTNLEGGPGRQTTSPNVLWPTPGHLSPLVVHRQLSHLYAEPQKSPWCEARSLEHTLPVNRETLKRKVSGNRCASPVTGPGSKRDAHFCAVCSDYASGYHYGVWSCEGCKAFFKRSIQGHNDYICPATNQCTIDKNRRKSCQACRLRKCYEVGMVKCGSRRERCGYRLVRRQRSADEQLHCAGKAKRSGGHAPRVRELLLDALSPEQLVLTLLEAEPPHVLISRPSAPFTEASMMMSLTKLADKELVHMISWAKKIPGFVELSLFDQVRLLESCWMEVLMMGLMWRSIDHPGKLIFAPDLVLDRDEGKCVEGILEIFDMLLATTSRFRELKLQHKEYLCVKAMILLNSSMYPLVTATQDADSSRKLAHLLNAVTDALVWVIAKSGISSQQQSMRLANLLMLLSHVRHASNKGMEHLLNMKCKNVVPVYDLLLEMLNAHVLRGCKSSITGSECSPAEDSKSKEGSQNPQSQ", "test": "ATG_hERb_XSP2: Attagene TRANS-FACTORIAL Multi-Species (XSP2) HepG2 Assay for human Estrogen Receptor (ERb) (AID 2283813);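 further: actives raise reporter mRNA above DMSO so AC50 reflects agonist induction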", "outline": "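Transient TRANS reporter system in HepG2: after 24 h of chemical, RNA is reverse-transcribed, reporter cDNA amplified, FAM-labelled and sized by capillary electrophoresis. Induction of the human ERb-Gal4 reporter is measured relative to DMSO.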"}, "[3]": {"system": "turtle Androgen Receptor (AR), gene 101947425", "test": "ATG_trAR_XSP2: Attagene TRANS-FACTORIAL Multi-Species (XSP2) HepG2 Assay for turtle Androgen Receptor (AR) (AID 2283815);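 on AC50: potency for gain of reporter signal meaning activation above DMSO baseline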", "outline": "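Reporter transcripts were quantified via RT-PCR and capillary electrophoresis and fitted upward against DMSO. Transiently transfected human HepG2 cells carrying NR-Gal4 chimeras were exposed 24 h, with 3 nM 6-alpha-fluorotestosterone plus 1.5 nM norgestrel added.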"}, "[4]": {"molecular_target": "zebrafish Estrogen Receptor (ER1), esr1 (gene 259252) (UniProt P57717)", "sequence (P57717 whole entry, looked up, the tested form may be a part)": "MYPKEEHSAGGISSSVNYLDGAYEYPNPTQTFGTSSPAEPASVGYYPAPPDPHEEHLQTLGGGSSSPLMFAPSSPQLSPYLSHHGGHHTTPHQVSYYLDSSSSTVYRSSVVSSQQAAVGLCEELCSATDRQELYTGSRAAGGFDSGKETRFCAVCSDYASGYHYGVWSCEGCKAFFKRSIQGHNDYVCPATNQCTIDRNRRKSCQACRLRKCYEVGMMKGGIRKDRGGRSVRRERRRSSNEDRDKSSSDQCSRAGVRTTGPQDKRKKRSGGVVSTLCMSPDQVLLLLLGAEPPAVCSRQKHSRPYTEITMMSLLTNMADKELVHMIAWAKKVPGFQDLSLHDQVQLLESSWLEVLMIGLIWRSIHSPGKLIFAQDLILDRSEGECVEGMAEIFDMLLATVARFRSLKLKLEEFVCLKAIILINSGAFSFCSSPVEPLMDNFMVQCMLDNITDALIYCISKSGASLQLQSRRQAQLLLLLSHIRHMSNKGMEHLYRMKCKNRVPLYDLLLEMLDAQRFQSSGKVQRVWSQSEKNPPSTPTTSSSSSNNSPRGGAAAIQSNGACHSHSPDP", "test": "ATG_zfER1_XSP2: Attagene TRANS-FACTORIAL Multi-Species (XSP2) HepG2 Assay for zebrafish Estrogen Receptor (ER1) (AID 2283816)", "outline": "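After 24 h compound exposure, RNA from transfected HepG2 cells was reverse-transcribed and reporter transcripts resolved by capillary electrophoresis. The TRANS format reads exogenous zebrafish ER1-Gal4 chimera activity on GAL4-UAS elements; gain of signal against DMSO.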"}, "[5]": {"molecular_target": "chicken Estrogen Receptor (ERa), ESR1 (gene 396099) (UniProt P06212)", "sequence (P06212 whole entry, looked up, the tested form may be a part)": "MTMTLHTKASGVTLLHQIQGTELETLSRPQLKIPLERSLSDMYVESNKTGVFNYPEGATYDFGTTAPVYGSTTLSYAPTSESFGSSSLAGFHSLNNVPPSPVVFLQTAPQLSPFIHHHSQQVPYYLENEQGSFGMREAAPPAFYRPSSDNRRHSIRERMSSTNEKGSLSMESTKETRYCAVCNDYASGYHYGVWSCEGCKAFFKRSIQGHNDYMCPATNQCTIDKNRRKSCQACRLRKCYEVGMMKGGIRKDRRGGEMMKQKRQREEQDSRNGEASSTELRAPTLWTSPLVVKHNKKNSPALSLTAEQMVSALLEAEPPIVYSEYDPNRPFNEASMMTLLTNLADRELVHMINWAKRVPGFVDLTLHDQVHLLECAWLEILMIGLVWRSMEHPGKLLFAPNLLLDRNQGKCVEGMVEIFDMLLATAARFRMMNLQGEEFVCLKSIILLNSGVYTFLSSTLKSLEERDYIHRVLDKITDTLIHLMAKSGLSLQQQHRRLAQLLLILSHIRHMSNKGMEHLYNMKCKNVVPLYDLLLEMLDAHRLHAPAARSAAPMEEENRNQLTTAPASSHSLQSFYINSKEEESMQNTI", "test": "ATG_chERa_XSP2: Attagene TRANS-FACTORIAL Multi-Species (XSP2) HepG2 Assay for chicken Estrogen Receptor (ERa) (AID 2283817);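 further: actives raise reporter signal above DMSO so AC50 reflects ER activation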", "outline": "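Readout: fluorescent reporter-transcript fragments resolved by capillary electrophoresis after RT-PCR and HpaI cut. Chicken ERa-Gal4 fusion in transiently transfected HepG2, dosed for 24 h; activity taken as increase over DMSO baseline.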"}, "[6]": {"system": "zebrafish Estrogen Receptor (ER2a), gene 317734", "test": "ATG_zfER2a_XSP2: Attagene TRANS-FACTORIAL Multi-Species (XSP2) HepG2 Assay for zebrafish Estrogen Receptor (ER2a) (AID 2283818);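 further: hits raise reporter mRNA so AC50 reflects activation of zebrafish ER2a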", "outline": "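Multiplexed trans-reporter readout: RT-PCR then capillary electrophoresis of reporter transcripts after 24 h compound treatment. Human HepG2 carries transfected zebrafish ER2a-Gal4 chimera; 3 nM 6-alpha-fluorotestosterone plus 1.5 nM norgestrel present. Induction scored against DMSO.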"}, "[7]": {"test": "ATG_M_06_XSP2: Attagene TRANS-FACTORIAL Multi-Species (XSP2) HepG2 Assay for M06 Transcription Factor (Internal Marker) (AID 2283811)", "outline": "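Readout: fluorescent reporter-mRNA peaks by capillary electrophoresis after RT-PCR and HpaI digest, scored upward relative to DMSO. Transfected HepG2, 24 h chemical exposure, with 3 nM 6-alpha-fluorotestosterone and 1.5 nM norgestrel added.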"}, "[8]": {"molecular_target": "GAL4 Transcription Factor (Internal Marker), GAL4 (gene 855828) (UniProt P04386)", "sequence (P04386 whole entry, looked up, the tested form may be a part)": "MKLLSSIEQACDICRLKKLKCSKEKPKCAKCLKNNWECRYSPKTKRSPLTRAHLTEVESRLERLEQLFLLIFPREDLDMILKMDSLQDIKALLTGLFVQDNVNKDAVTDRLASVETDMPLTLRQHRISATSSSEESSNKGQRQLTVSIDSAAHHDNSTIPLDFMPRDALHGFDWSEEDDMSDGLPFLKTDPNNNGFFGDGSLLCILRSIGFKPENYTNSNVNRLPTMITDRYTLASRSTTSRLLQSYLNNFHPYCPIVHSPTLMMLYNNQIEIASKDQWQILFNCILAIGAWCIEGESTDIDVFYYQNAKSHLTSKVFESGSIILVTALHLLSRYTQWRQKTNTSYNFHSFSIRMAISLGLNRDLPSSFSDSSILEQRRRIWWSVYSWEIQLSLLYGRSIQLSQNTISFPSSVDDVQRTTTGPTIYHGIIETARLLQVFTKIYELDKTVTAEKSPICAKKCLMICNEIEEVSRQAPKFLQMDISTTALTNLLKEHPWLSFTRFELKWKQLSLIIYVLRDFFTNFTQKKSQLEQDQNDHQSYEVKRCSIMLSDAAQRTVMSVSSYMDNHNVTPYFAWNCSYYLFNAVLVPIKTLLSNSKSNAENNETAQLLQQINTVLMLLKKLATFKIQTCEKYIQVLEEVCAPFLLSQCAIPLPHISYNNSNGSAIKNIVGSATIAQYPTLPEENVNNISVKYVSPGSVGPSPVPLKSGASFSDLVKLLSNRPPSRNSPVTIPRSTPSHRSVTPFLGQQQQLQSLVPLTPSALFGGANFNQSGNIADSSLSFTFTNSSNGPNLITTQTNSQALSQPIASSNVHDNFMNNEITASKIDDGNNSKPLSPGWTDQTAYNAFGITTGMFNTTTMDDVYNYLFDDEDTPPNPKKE", "test": "ATG_GAL4_XSP2: Attagene TRANS-FACTORIAL Multi-Species (XSP2) HepG2 Assay for GAL4 Transcription Factor (Internal Marker) (AID 2283814)", "outline": "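Background-control readout: gain-of-signal fitted against DMSO. After 24 h exposure of transfected HepG2 (MRTU, GAL4-UAS reporters; 3 nM 6-alpha-fluorotestosterone, 1.5 nM norgestrel present), transcripts quantified by RT-PCR and capillary electrophoresis fluorescence.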"}, "[9]": {"molecular_target": "zebrafish Thyroid Hormone Receptor beta (TRb), thrb (gene 30607) (UniProt Q9PVE4)", "sequence (Q9PVE4 whole entry, looked up, the tested form may be a part)": "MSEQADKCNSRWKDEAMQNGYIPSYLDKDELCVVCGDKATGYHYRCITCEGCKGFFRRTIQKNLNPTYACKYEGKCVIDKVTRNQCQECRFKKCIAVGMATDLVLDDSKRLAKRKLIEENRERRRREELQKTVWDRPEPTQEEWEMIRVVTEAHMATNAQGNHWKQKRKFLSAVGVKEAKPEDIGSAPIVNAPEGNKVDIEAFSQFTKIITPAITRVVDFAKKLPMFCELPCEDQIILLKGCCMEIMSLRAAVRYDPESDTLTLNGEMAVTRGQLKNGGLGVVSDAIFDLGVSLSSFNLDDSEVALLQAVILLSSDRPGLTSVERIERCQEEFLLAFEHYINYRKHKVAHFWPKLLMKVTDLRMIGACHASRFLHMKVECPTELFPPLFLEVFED", "test": "ATG_zfTRb_XSP1: Attagene TRANS-FACTORIAL Multi-Species (XSP1) HepG2 Assay for zebrafish Thyroid Hormone Receptor beta (TRb) (AID 2283809)", "outline": "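HepG2 cells transiently transfected with multiplexed GAL4-UAS reporter units expressing chimeric zebrafish TRb–Gal4. Dosed 24 h with 3 nM 6-alpha-fluorotestosterone present; reporter mRNA measured by RT-PCR, HpaI digestion and capillary electrophoresis; gain of signal versus DMSO.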"}, "[10]": {"test": "ATG_XTT_Cytotoxicity_XSP1: Cytotoxicity Assessment in the Attagene TRANS-FACTORIAL Multi-Species (XSP1) HepG2 Assay (AID 2283810)", "outline": "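XTT viability readout taken at 24 hours post-dosing in HepG2 liver cells co-treated with 3 nM 6-alpha-fluorotestosterone. Signal loss relative to DMSO controls reflects cytotoxicity.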"}}, "note": "Values joined by “and” are separate entries in the source; they are usually repeats but may differ in a detail not shown here. Equal entries are not always repeated. Results filed as inconclusive are left out. Some compounds were tested as several samples or in several runs, with calls that do not always agree. Active and inactive are the calls of the source. How the source made its calls: active means hit-call score of the fitted dose curve at least 0.9, where 1 is the maximum; inconclusive means response in the unintended direction; inactive means score below 0.9.", "data": [{"smiles": "C#C[C@]1(O)CC[C@H]2[C@@H]3CCC4=CC(=O)CC[C@@H]4[C@H]3CC[C@@]21C", "values": [{"measurement": "AC50", "setting": "[1]", "value": "122 nM (active)"}, {"measurement": "AC50", "setting": "[2]", "value": "2.43 µM (active)"}, {"measurement": "AC50", "setting": "[3]", "value": "180000 nM (active)"}, {"measurement": "AC50", "setting": "[4]", "value": "1.65 µM (active)"}, {"measurement": "AC50", "setting": "[5]", "value": "76.6 nM (active)"}, {"measurement": "AC50", "setting": "[6]", "value": "83.4 nM (active)"}]}, {"smiles": "CCC(=C(c1ccc(O)cc1)c1ccc(OCCN(C)C)cc1)c1ccccc1", "values": [{"measurement": "outcome", "setting": "[7]", "value": "inactive"}, {"measurement": "outcome", "setting": "[2]", "value": "inactive"}, {"measurement": "outcome", "setting": "[8]", "value": "inactive"}, {"measurement": "outcome", "setting": "[4]", "value": "inactive"}]}, {"smiles": "Oc1cc2ccccc2c2ccccc12", "values": [{"measurement": "outcome", "setting": "[1]", "value": "inactive"}, {"measurement": "outcome", "setting": "[2]", "value": "inactive"}, {"measurement": "outcome", "setting": "[8]", "value": "inactive"}, {"measurement": "outcome", "setting": "[4]", "value": "inactive"}, {"measurement": "outcome", "setting": "[6]", "value": "inactive"}]}, {"smiles": "O=C(O)Cc1cc(I)c(Oc2cc(I)c(O)c(I)c2)c(I)c1", "values": [{"measurement": "outcome", "setting": "[7]", "value": "inactive"}, {"measurement": "outcome", "setting": "[1]", "value": "inactive"}, {"measurement": "outcome", "setting": "[8]", "value": "inactive"}, {"measurement": "outcome", "setting": "[3]", "value": "inactive"}, {"measurement": "outcome", "setting": "[4]", "value": "inactive"}, {"measurement": "outcome", "setting": "[6]", "value": "inactive"}]}, {"smiles": "O=c1c(-c2ccc(O)cc2)coc2cc(O)ccc12", "values": [{"measurement": "outcome", "setting": "[7]", "value": "inactive"}, {"measurement": "AC50", "setting": "[1]", "value": "994 nM (active) and 448 nM (active)"}, {"measurement": "AC50", "setting": "[3]", "value": "2320 nM (active)"}, {"measurement": "outcome", "setting": "[3]", "value": "inactive"}, {"measurement": "AC50", "setting": "[4]", "value": "6.22 µM (active) and 2.67 µM (active)"}, {"measurement": "AC50", "setting": "[5]", "value": "1.49 µM (active) and 369 nM (active)"}, {"measurement": "AC50", "setting": "[6]", "value": "385 nM (active) and 164 nM (active)"}]}, {"smiles": "Cc1oc(-c2ccccc2)nc1CCOc1ccc(C[C@H](Nc2ccccc2C(=O)c2ccccc2)C(=O)O)cc1", "values": [{"measurement": "outcome", "setting": "[9]", "value": "inactive"}, {"measurement": "outcome", "setting": "[10]", "value": "inactive"}, {"measurement": "outcome", "setting": "[7]", "value": "inactive"}, {"measurement": "outcome", "setting": "[1]", "value": "inactive"}, {"measurement": "outcome", "setting": "[2]", "value": "inactive"}]}, {"smiles": "CC[C@H](c1ccc(O)cc1)[C@@H](CC)c1ccc(O)cc1", "values": [{"measurement": "outcome", "setting": "[9]", "value": "inactive"}, {"measurement": "outcome", "setting": "[10]", "value": "inactive"}, {"measurement": "outcome", "setting": "[7]", "value": "inactive"}, {"measurement": "AC50", "setting": "[1]", "value": "0.0546 nM (active)"}, {"measurement": "AC50", "setting": "[2]", "value": "0.000147 µM (active)"}, {"measurement": "AC50", "setting": "[4]", "value": "0.000411 µM (active)"}, {"measurement": "AC50", "setting": "[5]", "value": "0.0247 nM (active)"}, {"measurement": "AC50", "setting": "[6]", "value": "0.124 nM (active)"}]}, {"smiles": "CCC(C)(C)C1CCC(O)CC1", "note": "(configuration not stated)", "values": [{"measurement": "outcome", "setting": "[9]", "value": "inactive"}, {"measurement": "outcome", "setting": "[7]", "value": "inactive"}, {"measurement": "outcome", "setting": "[1]", "value": "inactive"}, {"measurement": "outcome", "setting": "[8]", "value": "inactive"}, {"measurement": "outcome", "setting": "[4]", "value": "inactive"}, {"measurement": "outcome", "setting": "[5]", "value": "inactive"}, {"measurement": "outcome", "setting": "[6]", "value": "inactive"}]}, {"smiles": "c1ccc2c(c1)ccc1ccccc12", "values": [{"measurement": "outcome", "setting": "[7]", "value": "inactive"}, {"measurement": "outcome", "setting": "[1]", "value": "inactive"}, {"measurement": "outcome", "setting": "[8]", "value": "inactive"}, {"measurement": "outcome", "setting": "[5]", "value": "inactive"}, {"measurement": "outcome", "setting": "[6]", "value": "inactive"}]}, {"smiles": "CCCOC(=O)c1ccc(O)cc1", "values": [{"measurement": "outcome", "setting": "[7]", "value": "inactive"}, {"measurement": "AC50", "setting": "[1]", "value": "72.9 µM (active) and 726 nM (active)"}, {"measurement": "AC50", "setting": "[2]", "value": "31.9 µM (active) and 2.52 µM (active)"}, {"measurement": "outcome", "setting": "[8]", "value": "inactive"}, {"measurement": "outcome", "setting": "[3]", "value": "inactive"}, {"measurement": "AC50", "setting": "[4]", "value": "11.1 µM (active)"}, {"measurement": "outcome", "setting": "[4]", "value": "inactive"}, {"measurement": "AC50", "setting": "[5]", "value": "27.8 µM (active) and 9.35 µM (active)"}, {"measurement": "AC50", "setting": "[6]", "value": "51 µM (active) and 3.49 µM (active)"}]}]}
